Data on nine compounds can be found in PubChem BioAssay (EPA / NIEHS).

For assay [1], the target named is human CYP2D6, CYP2D6 (gene 1565) (UniProt P10635). The assay can be described thus: NVS_ADME_hCYP2D6: NovaScreen (NVS) CYP450-related Enzyme Activity (ADME) Assay for human CYP2D6 (AID 2283107). An outline of the steps:
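Cell-free assay using recombinant enzyme expressed in insect cells, with fluorescence-intensity readout of enzyme activity 1 hour after chemical dosing. Loss of signal versus acetonitrile negative control indicates inhibition. Primary screen ran in duplicate at 10 uM; actives were retested in concentration series.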

The target of assay [2] is human CYP2C9, CYP2C9 (gene 1559) (UniProt P11712). The assay can be described thus: NVS_ADME_hCYP2C9: NovaScreen (NVS) CYP450-related Enzyme Activity (ADME) Assay for human CYP2C9 (AID 2283108). How it is done: NVS_ADME_hCYP2C9 is a biochemical, single-readout assay that uses extracted gene-proteins from SF9 in a cell-free assay. Measurements were taken 0.75 hour after chemical dosing in a 96-well plate.NVS_ADME_hCYP2C9 is one of one assay component(s) measured or calculated from the NVS_ADME_hCYP2C9 assay. It is designed to make measurements of enzyme activity, a form of enzyme reporter, as detected with fluorescence intensity signals by Fluorescence technology.Data from the assay component NVS_ADME_hCYP2C9 was analyzed into 1 assay endpoint. This assay endpoint, NVS_ADME_hCYP2C9, was analyzed in the positive analysis fitting direction relative to Acetonitrile as the negative control and baseline of activity. Using a type of enzyme reporter, loss-of-signal activity can be used to understand changes in the enzymatic activity as they relate to the gene CYP2C9. Furthermore, this assay endpoint can be referred to as a primary readout, because this assay has produced multiple assay endpoints where this one serves a enzymatic activity function. To generalize the intended target to other relatable targets, this assay endpoint is annotated to the cyp intended target family, where the subfamily is xenobiotic metabolism. […]

The target in assay [3] is Cytochrome P450 3A4 (Homo sapiens) (UniProt P08684). The assay can be described thus: NVS_ADME_hCYP3A4: NovaScreen (NVS) CYP450-related Enzyme Activity (ADME) Assay for human CYP3A4 (AID 2283110). In a few lines:
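Recombinant CYP3A4 from insect cells, fluorescence enzyme read-out, 0.33 h after chemical addition. Acetonitrile = negative control/baseline. Primary HTS: 10 uM in duplicate; actives re-tested in concentration series.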

Assay [4] addresses rat CYP2A2, Cyp2a2 (gene 24895) (UniProt P15149). The assay can be described thus: NVS_ADME_rCYP2A2: NovaScreen (NVS) CYP450-related Enzyme Activity (ADME) Assay for rat CYP2A2 (AID 2283116). In a few lines:
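Compounds first tested in duplicate at 10 uM, then in singleton concentration series up to 20 uM when over threshold. Activity of the recombinant enzyme read by fluorescence at 0.2 h, normalised to acetonitrile vehicle.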

Assay [5] deals with human Acid Phosphatase 1 (ACP1), ACP1 (gene 52) (UniProt P24666). Kind of assay: NVS_ENZ_hACP1: NovaScreen (NVS) Enzymatic Assay for human Acid Phosphatase 1 (ACP1) (AID 2283136). In a few lines:
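Cell-free fluorescence read-out of phosphatase activity, substrate and product separated by mobility shift, taken 1.5 h after compound addition; protein produced in Sf9. Single 25 uM duplicate screen, followed by concentration series for actives, scored as signal loss relative to DMSO.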

The target of assay [6] is human Caspase 5 (CASP5), CASP5 (gene 838) (UniProt P51878). The assay can be described thus: NVS_ENZ_hCASP5: NovaScreen (NVS) Enzymatic Assay for human Caspase 5 (CASP5) (AID 2283137). An outline of the steps:
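Fluorescent substrate readout of CASP5 activity (loss-of-signal), measured 2 h post-dose. Protein expressed in E. coli. Primary screen duplicate at 25 uM; actives meeting threshold (e.g., 30% inhibition) rerun singleton, max 50 uM.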

Assay [7] deals with human AKT serine/threonine Kinase 2 (AKT2), AKT2 (gene 208) (UniProt P31751). Kind of assay: NVS_ENZ_hAKT2: NovaScreen (NVS) Enzymatic Assay for human AKT serine/threonine Kinase 2 (AKT2) (AID 2283141). An outline of the steps: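 Cell-free fluorescence/electrophoretic mobility shift readout of recombinant human AKT2 activity, 1 h after chemical dosing. Duplicate primary screen at 25 uM, then singleton concentration-response up to 50 uM; loss of signal versus DMSO baseline.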

Each structure is given as a SMILES string. Inconclusive results are not listed. Active and inactive are the calls of the source. How the source made its calls: active means hit-call score of the fitted dose curve at least 0.9, where 1 is the maximum; inconclusive means response in the unintended direction; inactive means score below 0.9.

Chain of human Acid Phosphatase 1 (ACP1), ACP1 (gene 52) (P24666 whole entry, looked up): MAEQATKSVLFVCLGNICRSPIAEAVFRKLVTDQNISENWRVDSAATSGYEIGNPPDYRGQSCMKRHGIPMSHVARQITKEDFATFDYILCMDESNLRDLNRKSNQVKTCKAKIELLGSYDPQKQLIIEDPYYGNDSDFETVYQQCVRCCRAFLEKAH
Chain of human CYP2D6, CYP2D6 (gene 1565) (P10635 whole entry, looked up): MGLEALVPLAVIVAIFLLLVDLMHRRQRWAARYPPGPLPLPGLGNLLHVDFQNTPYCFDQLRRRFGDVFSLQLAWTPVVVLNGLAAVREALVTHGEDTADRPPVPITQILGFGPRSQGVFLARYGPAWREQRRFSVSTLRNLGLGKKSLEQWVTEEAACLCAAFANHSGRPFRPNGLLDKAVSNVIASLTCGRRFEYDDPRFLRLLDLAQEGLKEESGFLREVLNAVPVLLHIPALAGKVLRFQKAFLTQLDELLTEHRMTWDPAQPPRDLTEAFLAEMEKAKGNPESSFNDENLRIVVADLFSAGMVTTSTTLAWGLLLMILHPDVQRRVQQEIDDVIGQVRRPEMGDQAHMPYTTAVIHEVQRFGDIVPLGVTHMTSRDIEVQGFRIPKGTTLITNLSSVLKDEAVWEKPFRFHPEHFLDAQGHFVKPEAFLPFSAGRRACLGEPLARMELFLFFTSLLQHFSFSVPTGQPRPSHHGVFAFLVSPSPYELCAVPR
Chain of Cytochrome P450 3A4 (Homo sapiens) (P08684 whole entry, looked up): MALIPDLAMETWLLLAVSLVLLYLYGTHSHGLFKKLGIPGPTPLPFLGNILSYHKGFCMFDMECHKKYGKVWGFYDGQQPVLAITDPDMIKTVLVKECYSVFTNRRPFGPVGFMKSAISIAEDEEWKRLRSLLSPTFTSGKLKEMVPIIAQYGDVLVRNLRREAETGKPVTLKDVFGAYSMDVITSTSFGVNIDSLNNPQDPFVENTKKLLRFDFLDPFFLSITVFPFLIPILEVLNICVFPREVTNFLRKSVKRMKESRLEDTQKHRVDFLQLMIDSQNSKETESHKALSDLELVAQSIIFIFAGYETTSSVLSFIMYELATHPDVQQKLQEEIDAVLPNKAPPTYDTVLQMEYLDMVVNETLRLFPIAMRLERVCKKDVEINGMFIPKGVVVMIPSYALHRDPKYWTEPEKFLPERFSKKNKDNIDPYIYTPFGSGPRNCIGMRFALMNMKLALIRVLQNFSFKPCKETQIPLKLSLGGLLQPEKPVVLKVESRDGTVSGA
Chain of human Caspase 5 (CASP5), CASP5 (gene 838) (P51878 whole entry, looked up): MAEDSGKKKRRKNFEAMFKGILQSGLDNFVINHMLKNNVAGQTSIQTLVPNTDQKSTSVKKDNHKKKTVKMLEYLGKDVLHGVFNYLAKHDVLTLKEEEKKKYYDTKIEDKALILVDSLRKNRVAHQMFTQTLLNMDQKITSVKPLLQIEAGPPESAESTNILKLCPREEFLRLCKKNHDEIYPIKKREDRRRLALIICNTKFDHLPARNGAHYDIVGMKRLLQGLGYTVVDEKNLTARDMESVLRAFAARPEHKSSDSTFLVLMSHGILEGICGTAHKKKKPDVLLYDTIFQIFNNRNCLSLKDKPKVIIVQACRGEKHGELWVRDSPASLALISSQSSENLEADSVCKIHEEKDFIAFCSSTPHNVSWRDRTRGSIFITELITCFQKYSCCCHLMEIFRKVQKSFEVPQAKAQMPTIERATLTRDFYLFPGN
Chain of rat CYP2A2, Cyp2a2 (gene 24895) (P15149 whole entry, looked up): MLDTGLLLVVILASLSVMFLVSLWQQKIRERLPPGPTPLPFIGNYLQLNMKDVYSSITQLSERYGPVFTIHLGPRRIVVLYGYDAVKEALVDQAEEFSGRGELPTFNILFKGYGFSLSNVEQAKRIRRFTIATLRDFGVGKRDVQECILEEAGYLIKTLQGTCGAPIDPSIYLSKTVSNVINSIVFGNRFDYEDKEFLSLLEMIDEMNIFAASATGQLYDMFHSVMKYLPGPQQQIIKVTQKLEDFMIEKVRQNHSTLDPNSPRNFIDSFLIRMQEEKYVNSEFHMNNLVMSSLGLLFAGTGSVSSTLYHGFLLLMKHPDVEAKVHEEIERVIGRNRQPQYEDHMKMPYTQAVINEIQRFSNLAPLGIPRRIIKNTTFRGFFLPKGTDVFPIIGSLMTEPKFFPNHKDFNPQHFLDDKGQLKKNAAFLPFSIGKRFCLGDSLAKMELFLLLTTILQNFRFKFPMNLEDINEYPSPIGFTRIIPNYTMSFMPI
Chain of human AKT serine/threonine Kinase 2 (AKT2), AKT2 (gene 208) (P31751 whole entry, looked up): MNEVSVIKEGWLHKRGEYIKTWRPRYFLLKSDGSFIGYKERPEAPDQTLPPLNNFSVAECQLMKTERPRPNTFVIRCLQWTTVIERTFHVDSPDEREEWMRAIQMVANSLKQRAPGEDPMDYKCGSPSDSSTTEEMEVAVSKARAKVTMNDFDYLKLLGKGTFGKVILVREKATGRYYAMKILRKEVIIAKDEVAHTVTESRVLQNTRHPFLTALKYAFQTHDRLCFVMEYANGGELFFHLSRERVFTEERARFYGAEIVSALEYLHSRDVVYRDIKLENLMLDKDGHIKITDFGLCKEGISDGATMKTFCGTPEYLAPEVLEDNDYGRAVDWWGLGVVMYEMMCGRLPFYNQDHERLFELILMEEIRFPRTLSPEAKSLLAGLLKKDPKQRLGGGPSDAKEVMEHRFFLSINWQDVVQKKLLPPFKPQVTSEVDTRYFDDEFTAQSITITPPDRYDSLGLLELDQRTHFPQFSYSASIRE
Chain of human CYP2C9, CYP2C9 (gene 1559) (P11712 whole entry, looked up): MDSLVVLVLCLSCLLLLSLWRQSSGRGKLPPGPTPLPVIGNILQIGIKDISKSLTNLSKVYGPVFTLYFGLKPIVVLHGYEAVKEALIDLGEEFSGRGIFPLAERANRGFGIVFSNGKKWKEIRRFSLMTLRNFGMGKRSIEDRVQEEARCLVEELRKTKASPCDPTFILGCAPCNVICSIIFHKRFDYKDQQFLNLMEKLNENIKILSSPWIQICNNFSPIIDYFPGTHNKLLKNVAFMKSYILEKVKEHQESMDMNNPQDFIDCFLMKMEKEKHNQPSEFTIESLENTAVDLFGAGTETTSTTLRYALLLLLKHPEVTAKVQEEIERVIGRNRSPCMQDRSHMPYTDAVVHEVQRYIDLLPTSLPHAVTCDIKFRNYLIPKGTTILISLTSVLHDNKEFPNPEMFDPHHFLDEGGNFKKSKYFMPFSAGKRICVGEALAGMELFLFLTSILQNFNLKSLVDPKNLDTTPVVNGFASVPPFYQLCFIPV

Regarding `c1cc[nH]c1`, the outcome in assay [1] was inactive.
A word on the AC50: it is the midpoint of the concentration-response curve, whichever way the signal moves. With `CCCCCCCCCCCCCCCCCC[N+](C)(C)Cc1ccccc1`, the AC50 in assay [1] is 0.425 µM (active).
As to `CC1=NN(c2ccccc2)C(=O)C1`, in assay [2], the AC50 was 3.06 µM (active).
On to `CC(C)C=O`, for which, in assay [3], the AC50 is 5 µM (active).
On to `CCCCC(CC)C(=O)OCCOCCOCCOCCOC(=O)C(CC)CCCC` (stereo unspecified), for which, in assay [3], the outcome was inactive.
As for `NC(=NCCCCCCN=C(N)/N=C(\N)Nc1ccc(Cl)cc1)/N=C(\N)Nc1ccc(Cl)cc1`, the AC50 in assay [4] is 2.84 µM (active).
`CCCCC(CC)C(=O)O` (stereo unspecified): the call in assay [5] was inactive.
On to `CCCCCCCCCCCCOS(=O)(=O)O`, for which the compound was classed as inactive in assay [5]. Also, the values for the AC50 in assay [6] and in assay [7] were 25 µM (active) and 32.9 µM (active), respectively.
On to `Cc1[nH]nc2c1N=C(c1ccccc1Cl)c1cc([N+](=O)[O-])ccc1N2`, for which, in assay [6], the compound was classed as inactive.
